PLC-beta3 inh: PLC-beta3 (human) inhibition, primary screen. Purified PLC-beta3, fluorogenic substrate, fluorescence. Q01970. hit rate 0.18% among 370,000. inhibition, % at 12.2 µM; in the data active = inhibition above about 11%;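 also: 0% = median of compound wells on plate and 100% = full blocker control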
KLK7 zymogen act: proKLK7 (human) activation, primary screen; P49862; purified proKLK7, EDANS-DABCYL substrate fluorescence; 100% is mature enzyme control, 0% vehicle; activation, % at 7 µM; hit rate 0.9% among 370,000; AID 652039;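 active = activation above the mean of all tested compounds plus 3 SD, computed per campaign excluding outliers beyond control limits, cut at about 13% in these data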
ADAM10 inh: inhibits human ADAM10. O14672. hit rate 0.62% among 370,000. recombinant ADAM10, EDANS/DABCYL FRET peptide cleavage, 3 h. inhibition, % at 7 µM. AID 720582;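 active = inhibition above a per-campaign cutoff equal to the mean of compounds falling between control-based bounds plus 3 SD, cut at about 20% in these data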;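 also: 0% = DMSO wells while the 100% control is not disclosed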
Target sequence (O14672 214-748 limits assumed): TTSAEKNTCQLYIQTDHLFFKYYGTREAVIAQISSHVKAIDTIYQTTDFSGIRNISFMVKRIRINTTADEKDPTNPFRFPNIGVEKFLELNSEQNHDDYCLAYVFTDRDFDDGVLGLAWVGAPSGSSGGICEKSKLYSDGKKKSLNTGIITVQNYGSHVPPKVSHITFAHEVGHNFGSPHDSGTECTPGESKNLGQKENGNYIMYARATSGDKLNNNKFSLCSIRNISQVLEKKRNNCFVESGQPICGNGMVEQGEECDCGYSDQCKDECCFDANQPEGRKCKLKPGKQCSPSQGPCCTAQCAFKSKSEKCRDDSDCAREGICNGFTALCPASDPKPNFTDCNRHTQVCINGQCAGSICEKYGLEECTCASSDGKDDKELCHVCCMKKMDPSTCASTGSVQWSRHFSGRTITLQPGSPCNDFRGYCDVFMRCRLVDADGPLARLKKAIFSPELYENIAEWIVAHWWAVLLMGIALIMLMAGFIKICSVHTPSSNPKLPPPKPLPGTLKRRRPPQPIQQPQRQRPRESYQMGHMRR
PLC-gamma1 inh: blocks human PLC-gamma1 enzyme activity; P19174; purified PLC-gamma1, fluorogenic substrate, fluorescence; AID 720700; hit rate 0.84% among 370,000; inhibition, % at 12.2 µM
ADAM17 inh: ADAM17 inhibition, QFRET primary screen; inhibition, % at 6.95 µM; recombinant ADAM17, EDANS/DABCYL FRET peptide cleavage; P78536; AID 720648; hit rate 0.83% among 370,000;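 active = inhibition above the mean of compounds lying between control limits plus 3 SD, set per campaign, cut at about 8.5% in these data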;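 also: 0% = DMSO-only wells as the low control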
PLCg1 ctr: counter-screen for PLC-beta3 inhibitors: inhibitors of human PLC-gamma1; shares compounds with PLC-gamma1 inh; purified PLC-gamma1, fluorogenic substrate, fluorescence; inhibition, % at 12.3 µM; hit rate 3.1% among 3,300
PLCb3 confirm: confirmation of human PLC-beta3 inhibitors. shares compounds with PLC-gamma1 inh. purified PLC-beta3, fluorogenic substrate fluorescence. inhibition, % at 12.3 µM. hit rate 1% among 3,300; in the data active = inhibition above about 11%
* = called active by the depositor; i = inactive; / = no result shown. Only some compounds are listed: those with a hit (about 2.9% of all), similar ones and a draw of the others. Rule as the data show it, unless noted: active = inhibition above about 9.5%; inactive = the rest.

SMILES	PLC-beta3 inh	KLK7 zymogen act	ADAM10 inh	PLC-gamma1 inh	ADAM17 inh	PLCg1 ctr	PLCb3 confirm
Cc1ccc(NC(=O)CSc2nnc(-c3ccncc3)n2N)cc1C	2	0	6	-2	1	/	/
NNC(=O)c1nc(-c2cccc(-n3cccc3)c2)no1	-9	1	-10	-6	-2	/	/
COc1cc(S(=O)(=O)N2CCN(Cc3ccc4c(c3)OCO4)CC2)c(C)cc1C	0	0	11	5	5	/	/
Cc1ccc(NC(=O)CN(C)CC(=O)Nc2ccc(F)c(Cl)c2)cc1	2	0	0	1	1	/	/
COC(=O)[C@@]1(C(C)C)N=C(c2cc(OC)c(OC)c(OC)c2)[C@]2(O1)C(=O)Nc1ccccc12	0	0	-11	1	-2	/	/
O=[N+]([O-])c1ccc(NCCCN2CCC(C(O)(c3ccccc3)c3ccccc3)CC2)cc1	10	0	12	13*	7	9	7
O=C(Nc1nc(-c2ccc(-c3ccccc3)cc2)cs1)C1CCCO1 (stereo not given)	-18	-1	-12	-10	-8	/	/
CCCS(=O)(=O)N1CCCC(c2nc(-c3cccc(OC)c3)no2)C1 (stereo not given)	-3	0	-2	-2	-6	/	/
Cc1ccccc1CN1CCCCC(NC(=O)c2ccc(-c3ccccc3)cc2)C1=O (stereo not given)	2	0	13	12*	3	3	2
CCO[C@H]1OC(C(=O)N2CCN(Cc3ccc4c(c3)OCO4)CC2)=C[C@@H](c2csc3ccccc23)[C@@H]1CCCO	11*	1	15	4	8	-1	-1
Cc1cccc(-n2ccc(=O)c(C(=O)Nc3ccc(S(=O)(=O)N4CCOCC4)cc3)n2)c1	-6	0	-2	2	-1	/	/
Cc1cccc(NC(=O)Cc2ccc(NC3=NC4CS(=O)(=O)CC4S3)cc2)c1 (stereo not given)	4	-1	10	9.7*	2	-3	0
COc1ccc(NC(=O)c2cc3ccccc3cc2OC)cc1	-86	-5	0	-67	-1	/	/
COCc1nnc(NC(=O)c2ccc(NC(C)=O)cc2)s1	14*	0	4	4	4	-6	-1
Cc1ccc(NC(=O)CSCC(=O)NNC(=O)c2nn(C)c(=O)c3ccccc23)cc1	-9	0	-9	1	-1	/	/
Cc1cc(C)n(CC2CC(=O)N(c3ccc(Cl)cc3)C2=O)n1 (stereo not given)	-5	0	3	5	-1	/	/
O=C(C[n+]1ccccc1)N/N=C/c1ccco1	3	0	0	9.5*	2	5	2
O=C(COC(=O)c1ccc(NC(=O)C2CC=CCC2C(=O)O)cc1)c1ccccc1 (stereo not given)	-4	0	1	0	-2	/	/
C/C(CC(=O)Nc1ccccc1C)=N\NC(=O)Cc1csc(N)n1	5	0	8	9.9*	6	-6	-2
CCOc1ccc(N(CC(=O)Nc2ccc(OC)cc2)S(=O)(=O)c2c(C)noc2C)cc1	5	0	1	2	1	/	/
C=C(C)c1ccccc1NC(=O)CCN1C(=O)c2ccccc2S1(=O)=O	1	0	15	9.6*	2	-1	2
COc1cccc(-c2noc(C3CCCN(S(=O)(=O)c4cccc(Cl)c4C)C3)n2)c1 (stereo not given)	1	0	4	12*	1	-2	1
CN(CC(=O)NCc1ccccc1)Cc1cccc(F)c1	5	-1	7	11*	5	-6	-3
CCC(=O)c1cn(CC(=O)NCc2ccco2)c2ccccc12	2	0	5	10.0*	2	-1	2
Cc1ccc(NC(=O)C2CCCN(S(=O)(=O)c3ccc4c(c3)oc(=O)n4C)C2)nc1 (stereo not given)	5	0	10	9.8*	2	-5	-2
Cc1ccc2c(c1)N(CC(=O)NC1CCCC1)C(=O)c1cccnc1O2	3	0	-6	-1	-1	/	/
CC12CCC(C(=O)Nc3ccccc3N3CCOCC3)(CC1=O)C2(C)C (stereo not given)	8	0	8	9.5*	7	-4	-1
